Assay results from PubChem BioAssay.
Results filed as inconclusive are left out. Some structures have more than one record in an assay (separate samples or runs), and their calls can disagree. Activity calls are given as the source filed them. Unless noted, no cut-off is given here; in the data, nearly all actives have AC50 up to about 26 µM.

How the values were obtained:
[1] = viability loss in pontine glioma line – cell-based, SU-DIPG-XVII, MIPE5.0, CellTiter-Glo, qHTS, dose response (AID 1347060); conditions: CellTiter-Glo ATP luminescence;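 for AC50: cells exposed to compound for 48 hours before viability readout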
[2] = viability loss in pontine glioma line – cell-based, SU-DIPG-XIII, MIPE4.0, CellTiter-Glo, qHTS, dose response (AID 1347061; cut-off not given, nearly all actives have AC50 up to about 37 µM;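 note: cells exposed to compound for 48 hours before readout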); conditions: CellTiter-Glo ATP luminescence
[3] = viability loss in pontine glioma line – cell-based, JHH-DIPG-1, MIPE4.0, CellTiter-Glo, qHTS, dose response (AID 1347062; cut-off not given, nearly all actives have AC50 up to about 27 µM;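 for AC50: cells exposed to compound for two days before readout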); conditions: JHH-DIPG-1 viability, CellTiter-Glo ATP luminescence
[4] = viability loss in pontine glioma line – cell-based, SU-DIPG-IV, MIPE4.0, CellTiter-Glo, qHTS, dose response (AID 1347063; cut-off not given, nearly all actives have AC50 up to about 30 µM;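 note: compound exposure lasted 48 hours before the viability readout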); conditions: CellTiter-Glo ATP luminescence
[5] = viability loss in pontine glioma line – cell-based, SU-DIPG-XIII, MIPE5.0, CellTiter-Glo, qHTS, dose response (AID 1347064; cut-off not given, nearly all actives have AC50 up to about 23 µM;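 for AC50: cells exposed to compound for 48 hours before the viability read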); conditions: CellTiter-Glo ATP luminescence
[6] = viability loss in pontine glioma line – cell-based, SU-DIPG-XXV, MIPE5.0, CellTiter-Glo, qHTS, dose response (AID 1347065); conditions: CellTiter-Glo ATP luminescence;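 note: cells exposed to compound for 48 hours before ATP readout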
[7] = growth inhibition of DIPG cells – cell-based, MIPE5.0 library, qHTS (AID 1347068; cut-off not given, nearly all actives have IC50 up to about 30 µM;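 for IC50: cells exposed to compound for 48 hours before viability readout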); conditions: SU-DIPG-XXV viability
[8] = tested on: Aerobactin synthetase IucA (Klebsiella pneumoniae); assay: inhibition of K. pneumoniae IucA enzyme – biochemical, Tocris library, absorbance (AID 1345561; call rule not given here;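 note: 100% = enzyme without compound and 0% = no enzyme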); conditions: purified IucA enzyme assay, absorbance (OD) read-out; stronger effect = lower value;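 tested at 8 µM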
[9] = viability loss with induced miR-34 in A549 – imaging, A549 dox-inducible miR-34, nuclei and caspase counts, primary screen (AID 1347080;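 active = compounds whose cell count with miR-34 switched on is under 0.7 times the count with it off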); conditions: A549 miR-34 inducible, Hoechst nuclei count, 48 h
[10] = galactose survival enhancers in mitochondrial complex I cybrids – cell-based, galactose medium, ATP luminescence, primary screen (AID 1645843;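 active = z-score of at least 1.8 in each of two replicates, scored against plate mean and spread of sample wells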;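 note: positive z means more ATP and so rescue of galactose-driven cybrid death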); conditions: complex I mutant cybrid cells, 72 h, stronger effect = higher value
[11] = growth inhibition of DIPG cells – cell-based, MIPE4.0 library, CellTiter-Glo luminescence, qHTS (AID 1347066; cut-off not given, nearly all actives have AC50 up to about 30 µM;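 note: cells exposed to compound for 48 hours before readout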); conditions: SU-DIPG-VI viability, CellTiter-Glo ATP luminescence
[12] = JHH-DIPG-1 glioma cell viability, MIPE5.0 library, CellTiter-Glo luminescence, qHTS (AID 1347067); conditions: JHH-DIPG-1 glioma viability, CellTiter-Glo ATP luminescence;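 note: cells exposed to compound for 48 hours before readout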
[13] = P. berghei load reduction in hepatocytes – cell-based, HepG2, luciferase luminescence, HepG2 viability, primary screen (AID 624349; in the data active = parasite load remaining mostly below about 12%, no sharp cut-off; inactive = mostly above about 10%;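 note: 100% = mean of DMSO negative control wells on the same plate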); conditions: P. berghei liver stage in HepG2, luciferase luminescence, concentration not given here; parasite load remaining: stronger effect = lower value; viability: measured here: HepG2 viability without parasites
[14] = stronger effect = lower value, cell number ratio, induced over uninduced
[15] = measured here: relative caspase fold change +Dox/-Dox
[16] = measured here: total cells with miR-34 induction, stronger effect = lower value
[17] = measured here: total cells without miR-34 induction

O=C(c1ccc(F)c(F)c1Nc1ccc(I)cc1F)N1CC(O)([C@@H]2CCCCN2)C1
active: AC50 [1] 0.332 µM | AC50 [2] 0.418 µM | AC50 [3] 0.332 µM | AC50 [4] 5.9 µM | AC50 [5] 0.372 µM | AC50 [6] 0.525 µM

CC(C)(C)C[C@H]1N[C@@H](C(=O)NC2CCC(O)CC2)[C@H](c2cccc(Cl)c2F)[C@@]12C(=O)Nc1cc(Cl)ccc12 (stereo partly drawn)
active: AC50 [1] 23.5 µM

CC(C)C[C@H](CO)Nc1nc(S[C@@H](C)c2ccccc2)nc2nc(N)sc12
inactive: outcome [1]

Cc1cc(C)c(CNC(=O)c2cc(-c3ccc(N4CCN(C)CC4)nc3)cc3c2c(C)cn3C(C)C)c(=O)[nH]1
inactive: outcome [1] | outcome [5] | outcome [7]
active: AC50 [1] 20.9 µM | AC50 [6] 26.3 µM

CN(C)C(=O)n1nnnc1Cc1ccc(-c2ccccc2)cc1
inactive: remaining activity [8] 82% | fold change [9, 14] 1.31 | z-score [10] -0.57
1400: cell count [9, 17]
1.05: fold change [9, 15]
1840: cell count [9, 16]

O=C1NC(O)CCN1[C@@H]1O[C@H](CO)[C@@H](O)[C@H]1O (stereo partly drawn)
inactive: outcome [1] | outcome [2] | outcome [3] | outcome [4] | outcome [5] | outcome [6] | outcome [11] | outcome [12] | outcome [7]

CCCCC(=O)OCC(=O)[C@]1(O)Cc2c(O)c3c(c(O)c2[C@@H](O[C@H]2C[C@H](NC(=O)C(F)(F)F)[C@H](O)[C@H](C)O2)C1)C(=O)c1c(OC)cccc1C3=O
active: AC50 [1] 1.66 µM

Cc1cnc(Nc2ccc(F)cc2Cl)nc1-c1c[nH]c(C(=O)N[C@H](CO)c2cccc(Cl)c2)c1
active: AC50 [1] 1.32 µM | AC50 [2] 18.7 µM | AC50 [3] 0.833 µM | AC50 [4] 0.469 µM | AC50 [5] 1.32 µM | AC50 [6] 2.09 µM | AC50 [11] 18.7 µM | AC50 [12] 0.833 µM | IC50 [7] 9.34 µM

CC1=C(CO)C(=O)O[C@@H]([C@@H](C)[C@H]2CC[C@H]3[C@@H]4C[C@H]5O[C@]56[C@@H](O)C=CC(=O)[C@]6(C)[C@H]4CC[C@]23C)C1
active: AC50 [1] 1.48 µM | AC50 [2] 1.87 µM | AC50 [3] 1.18 µM | AC50 [4] 0.332 µM | AC50 [5] 1.05 µM | AC50 [6] 1.48 µM | AC50 [11] 0.743 µM | AC50 [12] 1.32 µM | IC50 [7] 2.35 µM

COc1cc2c(Oc3ccc(-c4cnc(Nc5ccc(F)cc5)n(C)c4=O)cc3F)ccnc2cc1OCCCN1CCOCC1
active: AC50 [1] 3.32 µM | AC50 [2] 14.8 µM | AC50 [3] 18.7 µM | AC50 [4] 16.6 µM | AC50 [5] 3.72 µM | AC50 [6] 2.09 µM | AC50 [11] 9.35 µM | AC50 [12] 9.34 µM | IC50 [7] 6.61 µM

C=CCNc1c(O)cc2c(O)c1C[C@@H](C)C[C@H](OC)[C@H](O)[C@@H](C)/C=C(/C)[C@H](OC(N)=O)[C@@H](OC)/C=C\C=C(\C)C(=O)N2
active: AC50 [1] 0.525 µM | AC50 [2] 1.05 µM | AC50 [3] 0.332 µM | AC50 [4] 0.148 µM | AC50 [5] 1.66 µM | AC50 [6] 3.72 µM | AC50 [11] 14.8 µM | AC50 [12] 0.468 µM

Cc1ccc(NC2=CC(=O)c3sc(C)nc3C2=O)cc1
0.845: fold change [9, 15]
inactive: parasite load remaining [13] 21% | remaining activity [8] 117% | fold change [9, 14] 0.814 | z-score [10] -0.705
1300: cell count [9, 17]
105%: viability [13]
1060: cell count [9, 16]

COC(=O)C[C@](O)(CCCC(C)(C)O)C(=O)O[C@@H]1C(OC)=CC23CCCN2CCc2cc4c(cc2[C@H]13)OCO4 (stereo partly drawn)
active: AC50 [1] 0.0661 µM | AC50 [5] 0.118 µM | AC50 [6] 0.0934 µM | AC50 [12] 0.332 µM
inactive: outcome [2] | outcome [3] | outcome [4] | outcome [11] | outcome [7]

CO[C@H]1/C=C\C=C(\C)C(=O)NC2=CC(=O)C(NCCN(C)C)=C(C[C@@H](C)C[C@H](OC)[C@H](O)[C@@H](C)/C=C(/C)[C@@H]1OC(N)=O)C2=O
active: AC50 [1] 0.0525 µM | AC50 [2] 0.0833 µM | AC50 [3] 0.187 µM | AC50 [4] 0.0132 µM | AC50 [5] 0.118 µM | AC50 [6] 0.235 µM | AC50 [11] 5.26 µM | AC50 [12] 0.0742 µM | IC50 [7] 1.18 µM

CC[C@H](CO)Nc1nc(NCc2ccc(-c3ccccn3)cc2)c2ncn(C(C)C)c2n1
inactive: parasite load remaining [13] 135% | remaining activity [8] 108% | fold change [9, 14] 1.16 | z-score [10] -0.89
0.699: fold change [9, 15]
85.7%: viability [13]
1650: cell count [9, 17]
1900: cell count [9, 16]

COc1cc(C)c(Sc2cnc(NC(=O)c3ccc(CNC(C)C(C)(C)C)cc3)s2)cc1C(=O)N1CCN(C(C)=O)CC1 (stereo not drawn)
active: AC50 [1] 10.5 µM | AC50 [2] 16.6 µM | AC50 [3] 20.9 µM | AC50 [4] 7.43 µM | AC50 [5] 6.61 µM | AC50 [6] 4.17 µM | AC50 [11] 18.7 µM

COc1cc(C(=O)NC(N)=Nc2ccc(C)c(NC(=O)c3ccc(-c4ccccc4)cc3)c2)cc(OC)c1OC
active: AC50 [1] 16.6 µM

O=C(NC1CC1)c1cccc(-c2ccc3c(NC(=O)C4CC4)n[nH]c3c2)c1
active: AC50 [1] 10.5 µM | AC50 [2] 4.69 µM | AC50 [3] 9.35 µM | AC50 [4] 11.8 µM | AC50 [5] 8.33 µM

COc1ccc(S(=O)(=O)Nc2cc(-c3c(O)ccc4ccccc34)c(O)c3ccccc23)cc1
inactive: outcome [7]
active: AC50 [1] 0.105 µM | AC50 [2] 13.2 µM | AC50 [3] 18.7 µM | AC50 [4] 7.43 µM | AC50 [5] 3.32 µM | AC50 [6] 2.35 µM | AC50 [11] 4.69 µM | AC50 [12] 2.95 µM

CCn1cc(-c2ccnc3[nH]c(-c4cccc(CN(C)C)c4)cc23)c(-c2ccc(NC(=O)N(C)C)cc2)n1
active: AC50 [1] 0.59 µM | AC50 [2] 13.2 µM | AC50 [3] 16.6 µM | AC50 [4] 0.209 µM | AC50 [5] 8.33 µM | AC50 [6] 0.525 µM | AC50 [11] 20.9 µM | AC50 [12] 11.8 µM | IC50 [7] 7.42 µM

CC(=O)OC[C@@H]1O[C@@H](n2ccc(=O)[nH]c2=O)[C@H](OC(C)=O)[C@@H]1OC(C)=O
inactive: outcome [1] | outcome [2] | outcome [3] | outcome [4] | outcome [5] | outcome [6] | outcome [11] | outcome [12] | outcome [7]
